# Only some compounds are listed: those with a hit (about 1.2% of all), similar ones and a draw of the others.
# Pin1 inh – inhibitors of human Pin1; AID 504891; Pin1 FP peptide displacement, HiFluor488, 10 min; actives 0.009% (n = 390,000); Potency, µM (doses to about 115 µM), for inactives: at the highest dose activity, negative = inhibition, most hits filed as inhibitors; active = well fitted inhibition curve with a large enough effect in the polarisation, with a control signal flat, not every such curve was filed as active; inconclusive = small, poorly fitted or top-dose-only effect, or effect the other way, or a change in a side signal; inactive = no such curve, though single readings can be large or run the other way; the % refers to the polarisation; note: potency is the fitted concentration of half-maximal effect
# PI4K2A inh – inhibitors of human PI4K2A | AID 1346378 | purified PI4K2A, ADP-Glo luminescence, 1 h; stronger effect = lower value | actives 0.13% (n = 420,000) | Q9BTU6 | activity change, negative = inhibition, % at 76.9 µM; in the data active = activity change below about -50%; inconclusive = mostly about -30% to -49%;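 note: -100% = wells without enzyme as full effect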
#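 In this quantitative HTS, ADP production by PI4K2A was quantified luminescently after 1 h at ambient temperature; 100 microM adenosine served as plate-quality control.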
# PI5P4Ka inh – blocks human PI5P4K alpha kinase activity | max response, % | P48426 | actives 1.2% (n = 330,000) | AID 652105 | PI5P4Kalpha enzyme, ADP-Glo luminescence, 60 min; stronger effect = lower value; active = max response of -50% or lower; inconclusive = between -30% and -50%; inactive = -30% or higher; note: value at the top dose of about 77 µM
#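 Reactions run in 0.038 M HEPES pH 7.4, 0.28 mM EGTA, 0.1% CHAPS and 5% DMSO, with PI5P4Kalpha, substrate, compound and 5 microM ATP final, one hour at room temperature. Readout is ADP-Glo luminescence.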
# PGK inhibitor – T. brucei PGK inhibition; P07378; PGK/GAPDH coupled, Kinase-Glo luminescence, 60 min; Potency, µM (highest dose often 57.5 µM), for the others: at the highest dose activity change, negative = inhibition, actives largely listed as inhibitors; actives 0.043% (n = 380,000); AID 602233; note: potency is the fitted concentration of half-maximal effect; nearly all actives have a fitted effect of over 60% in size
# Target sequence (P07378 whole entry, looked up): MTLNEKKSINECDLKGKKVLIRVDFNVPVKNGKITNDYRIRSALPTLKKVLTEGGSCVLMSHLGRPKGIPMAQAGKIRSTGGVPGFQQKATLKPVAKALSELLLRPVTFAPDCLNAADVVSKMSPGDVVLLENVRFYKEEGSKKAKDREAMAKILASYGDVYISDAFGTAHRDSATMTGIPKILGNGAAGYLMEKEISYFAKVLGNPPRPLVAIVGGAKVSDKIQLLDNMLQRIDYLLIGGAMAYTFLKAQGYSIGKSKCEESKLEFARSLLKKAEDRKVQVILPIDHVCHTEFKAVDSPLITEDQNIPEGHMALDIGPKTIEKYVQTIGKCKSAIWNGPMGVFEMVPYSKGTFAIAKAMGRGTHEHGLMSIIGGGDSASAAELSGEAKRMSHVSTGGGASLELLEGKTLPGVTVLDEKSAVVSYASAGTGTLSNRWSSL
#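 Recombinant glycosomal PGK reaction used 1,3-bisphosphoglycerate generated in-well by GAPDH (100nM final) in 100mM TEA pH 7.6, 5mM MgCl2, 0.01% Tween-20. After 60 minutes at room temperature, ATP was read by Kinase-Glo Plus luminescence end-point.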
# KAT2A inh – blocks human GCN5L2 histone acetyltransferase; Q92830; GCN5L2 HAT assay, ThioGlo1 CoA-SH fluorescence; Potency, µM (highest dose often 58.9 µM), for the others: top-dose activity change, negative = inhibition, actives largely listed as inhibitors; actives 0.21% (n = 390,000); AID 504327; note: potency is the fitted concentration of half-maximal effect
#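 Titration-based screen in which CoA formation is detected via maleimide probe ThioGlo1 (50uM) turning fluorescent on thiol reaction; substrates H3(1-25) 75uM and acetyl-CoA 70uM, GCN5L2 20nM, 20 min incubation at room temperature.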
# GoLoco inh red – inhibitors of human Gai1-RGS12 GoLoco interaction (red fluorophore). Potency, µM (titrated, usually from 61.6 µM), for inactives: at the highest dose activity, negative = inhibition, most hits filed as inhibitors. actives 0.44% (n = 230,000). P63096. AID 880. Gai1:RGS12 GoLoco peptide FP, rhodamine, 10 min; active = well fitted inhibition curve with a large enough effect, not every such curve was filed as active; inactive = no such curve, though single readings can be large or run the other way; note: potency is the fitted concentration of half-maximal effect; nearly all actives have a fitted effect of over 30% in size
# Target sequence (P63096 whole entry, looked up): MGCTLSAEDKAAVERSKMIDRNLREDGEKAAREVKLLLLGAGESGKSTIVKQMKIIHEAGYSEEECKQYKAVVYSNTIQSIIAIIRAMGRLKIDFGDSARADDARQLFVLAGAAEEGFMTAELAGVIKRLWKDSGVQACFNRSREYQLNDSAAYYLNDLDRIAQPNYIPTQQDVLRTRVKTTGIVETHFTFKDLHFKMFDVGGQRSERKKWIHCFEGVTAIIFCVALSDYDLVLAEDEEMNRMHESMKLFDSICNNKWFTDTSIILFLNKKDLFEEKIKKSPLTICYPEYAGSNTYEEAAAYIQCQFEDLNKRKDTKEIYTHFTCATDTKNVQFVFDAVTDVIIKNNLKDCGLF
# ADP-Glo counter – counter-screen for PI5P4K inhibitors: ADP-Glo detection interference, no enzyme | shares compounds with PI5P4Ka inh | ADP-Glo detection counter-screen, luciferase luminescence, no enzyme | Potency, µM (titrated, usually from 76.9 µM), for inactives: top-dose activity change, negative = inhibition, hits mostly inhibitors | 1,100 tested, under 10 active
# * hit, by the source's call; i = inactive; ? = inconclusive; · = no result given; [ ] = dose if it differs, or a comment. Unless noted, calls come from the whole dose curve; as a rule, active = well fitted curve in the direction sought with a large enough effect; inconclusive = small, poorly fitted or top-dose-only effect, or another doubt; inactive = no such curve, though single readings can be large; an effect the other way counts as inactive or inconclusive. Unless noted, % is set by controls: 0 for no effect and ±100 for the full control effect.
SMILES,Pin1 inh,PI4K2A inh,PI5P4Ka inh,PGK inhibitor,KAT2A inh,GoLoco inh red,ADP-Glo counter
N#Cc1sc2nc(C3CC3)cc(-c3ccccc3)c2c1N,0.1%,4.0,-1.4,-9.3%,-22.0%,5.4%,·
CN(CCCC(=O)N1CCCC(C(N)=O)C1)S(=O)(=O)c1ccc(F)cc1 (stereo unspecified),1.3%,-3.6,-4.0,-7.0%,-0.8%,·,·
O=C(Nc1cccc(Cl)c1)N1CCCC1,-1.7%,-6.0,-53.4*,-10.3%,1.1%,4.5%,-2.3%
O=C(c1ccccc1)N1CCCc2ccccc21,2.9%,4.2,-1.0,-5.9%,-0.6%,0.5%,·
COc1ccc(-c2nn(-c3ccccc3)cc2/C=C2/SC(=S)N(CCC(=O)O)C2=O)c(C)c1,·,7.2,-8.2,-3.3%,?,·,·
O=C(NCc1ccco1)C1Cc2ccccc2CN1C(=O)c1ccco1 (stereo unspecified),-14.7%,-5.6,?,i,-5.5%,4.9%,·
CCCCC(=O)N(Cc1ccc2c(c1)OCO2)Cc1nc2ccccc2c(=O)[nH]1,-0.6%,-19.7,-53.5*,6.3%,0.5%,-5.3%,-10.0%
C#CCOCCOCCOCCNc1nc(N2CCN(C(=O)CCCCCCCCCCNC(=O)Cn3cc(C[C@@H](C)O)nn3)CC2)nc(N2CCN(C(=O)CCCCCCCCCCNC(=O)[C@H](CCCCN)n3cc(CCCC(=O)O)nn3)CC2)n1,39.5%,-14.4,-26.4,-3.1%,-25.2%,·,·
CS(=O)(=O)N1CCN(c2ccccc2NC(=O)C(c2ccccc2)c2ccccc2)CC1,11.3%,-1.5,·,-9.0%,-7.9%,-8.3%,·
CS(=O)(=O)c1sc2nc(-c3cccs3)cc(-c3ccccc3)c2c1N,31.6%,-9.5,-52.5*,i,?,66.2%,-11.2%
CCc1ccc(NC(=O)c2ccc(CN3CC(=O)N4CCCCC4C3=O)cc2)cc1 (stereo unspecified),-4.6%,7.1,·,-7.3%,1.0%,·,·
O=C1NC(c2cccs2)Nc2ccccc21 (stereo unspecified),1.4%,-1.1,-58.0*,5.2%,-7.1%,11.1%,1.9%
Cn1c(=O)c2c(-c3ccccc3)n(-c3cccc(O)c3)cc2n(C)c1=O,·,-3.0,-50.4*,·,·,·,-1.5%
O=c1c2c3c(sc2[nH]c(=S)n1Cc1ccco1)CCC3,?,-11.0,-58.6*,-9.1%,?,-1.2%,-7.8%
O=C(Cc1ccc(S(=O)(=O)N2CCOCC2)s1)NC1CCCCC1,7.9%,-4.5,-50.9*,-9.8%,-13.8%,·,-8.6%
Fc1ccc(Nc2nc(NCc3ccco3)c3ccccc3n2)cc1,?,2.2,·,3.4%,-4.4%,1.3%,-1.9%
COc1ccccc1C(=O)Nc1ccc(C(=O)Nc2ccccc2C(=O)O)cc1,2.6%,4.3,-79.5*,-5.5%,-0.3%,·,0.6%
O=C(CCCc1nc(-c2ccccc2Cl)no1)NCc1cccnc1,-1.3%,4.7,-1.0,-2.9%,-6.6%,·,·
NS(=O)(=O)c1ccc(NC(=O)c2ccc(S(=O)(=O)N3CCc4ccccc43)cc2)cc1,16.5%,-0.3,-65.6*,-5.1%,-6.0%,-2.9%,-3.3%
Cc1ccc(NC(=O)c2cc(NC(=O)c3ccccc3C(=O)O)ccc2N2CCCCC2)cc1,?,3.7,-51.7*,8.4%,-5.6%,13.0%,-3.4%
Cc1ccc(-c2cc(-c3ccc4c(c3)OCO4)c(C#N)c(N)n2)o1,42.1%,13.4,·,-8.1%,?,23.4%,·
O=C(CSc1nnc(Nc2ccccc2)s1)NC1CCS(=O)(=O)C1 (stereo unspecified),-6.2%,-3.2,-2.0,i,-3.8%,·,·
Cc1ccc(-c2onc3ccc(C(=O)O)cc23)cc1,14.7%,-1.5,-52.3*,-3.7%,18.2%,·,0.7%
Cc1ccc(N2CSC3=C(C#N)C(c4cccs4)CC(=O)N3C2)cc1 (stereo unspecified),21.9%,-6.5,-59.9*,-1.9%,?,-13.6%,-2.7%
CCN(CC)c1ccc(-c2nc3cnccc3n2C)cc1,-2.2%,4.2,-6.5,i,-3.0%,-14.9%,·
SMILES,Pin1 inh,PI4K2A inh,PI5P4Ka inh,PGK inhibitor,KAT2A inh,GoLoco inh red,ADP-Glo counter
COc1ccc(C(=O)COC(=O)/C=C/c2ccccc2)cc1,1.0%,-2.9,-7.4,11.9%,-2.0%,·,·
Cc1c(-c2ccccc2)c(=O)oc2c(CN3CCOCC3)c(O)ccc12,?,2.5,·,-5.0%,?,·,·
COc1cc(/C=C2\SC(=S)NC2=O)ccc1OS(=O)(=O)c1ccccc1,·,·,·,·,?,27.0%,·
O=C(c1ccccc1)c1ccc2nc(-c3ccco3)c(-c3ccco3)nc2c1,·,?,-99.6*,-11.0%,?,-27.3%,-2.7%
Cc1cccc(C2C=C(c3ccc(F)cc3)Nc3nc4ccccc4n32)c1 (stereo unspecified),?,1.4,·,-9.1%,-6.4%,·,·
O=c1oc2ccccc2cc1-c1csc(Nc2nc3c(F)cccc3s2)n1,62.8%,-0.9,-55.3*,-0.2%,-6.4%,49.4%,-4.6%
CCCn1c(=O)c2[nH]c(-c3ccc(S(=O)(=O)O)cc3)nc2n(CCC)c1=O,2.1%,-0.8,-82.0*,4.7%,-18.3%,5.2%,-2.1%
COC(=O)c1c(NC(=O)CN2C(=O)NC3(CCC(C)CC3)C2=O)sc2c1CCC2 (stereo unspecified),5.4%,-8.1,4.0,0.8%,-0.6%,·,·
O=C1NC(=O)/C(=C/c2ccco2)N1,-17.2%,-0.4,·,-8.1%,-7.9%,·,·
COc1ccc(C(CNC(=O)c2ccc(-c3ccccc3Cl)o2)N2CCCC2)cc1 (stereo unspecified),·,-2.4,-1.1,-6.5%,·,·,·
CC(=O)N1CCC(C(=O)Nc2ccc(S(=O)(=O)N3CCC(C)CC3)cc2)CC1,-6.4%,0.2,4.0,i,-24.9%,·,·
CC(=O)c1cccc(NC(=O)c2cc(-c3ccco3)nc3ccccc23)c1,52.2%,-1.5,-50.8*,-10.7%,-6.3%,·,4.4%
O=C(N/N=C/c1ccc([N+](=O)[O-])cc1)c1cccs1,24.4%,4.6,-4.0,-15.8%,-10.1%,12.5%,·
COc1ccc(OCC(=O)NCc2nc(-c3ccccc3)no2)cc1,26.0%,2.1,-57.6*,-8.5%,·,·,3.3%
CS(=O)(=O)C1=NSC2=NC(=O)/C(=C\c3ccc(-c4ccccc4)o3)C(=N)N21,·,·,·,·,1.7%,-6.4%,·
CN(C)S(=O)(=O)c1cc(NC(=O)COC(=O)c2nc(Cl)ccc2Cl)ccc1Cl,1.3%,3.3,-6.2,i,-9.4%,·,·
